Experimental data as given in PubChem BioAssay (NCATS).
Several values for one entry are separate records, joined by “and”; a condition that tells them apart may be missing. Equal entries are not always repeated. Records with an inconclusive call do not appear. Activity calls are given as the source filed them. Unless noted, calls follow the shape of the dose curve; as a rule, active = well fitted curve in the direction sought with a large enough effect; inconclusive = small, poorly fitted or top-dose-only effect, or another doubt; inactive = no such curve, though single readings can be large; an effect the other way counts as inactive or inconclusive.

Key:
[1] = molecular target: Estrogen receptor (Homo sapiens) (UniProt P03372); assay: qHTS assay for small molecule antagonists of estrogen receptor alpha signaling (AID 588513; active = well fitted curve in the direction sought with a large enough effect in the signal ratio, with a control signal flat, not every such curve was filed as active; the % refers to the signal ratio; also: % is scaled to controls: 0 for no effect and ±100 for the full control effect)
Estrogen receptor (Homo sapiens), sequence (P03372 whole entry, looked up): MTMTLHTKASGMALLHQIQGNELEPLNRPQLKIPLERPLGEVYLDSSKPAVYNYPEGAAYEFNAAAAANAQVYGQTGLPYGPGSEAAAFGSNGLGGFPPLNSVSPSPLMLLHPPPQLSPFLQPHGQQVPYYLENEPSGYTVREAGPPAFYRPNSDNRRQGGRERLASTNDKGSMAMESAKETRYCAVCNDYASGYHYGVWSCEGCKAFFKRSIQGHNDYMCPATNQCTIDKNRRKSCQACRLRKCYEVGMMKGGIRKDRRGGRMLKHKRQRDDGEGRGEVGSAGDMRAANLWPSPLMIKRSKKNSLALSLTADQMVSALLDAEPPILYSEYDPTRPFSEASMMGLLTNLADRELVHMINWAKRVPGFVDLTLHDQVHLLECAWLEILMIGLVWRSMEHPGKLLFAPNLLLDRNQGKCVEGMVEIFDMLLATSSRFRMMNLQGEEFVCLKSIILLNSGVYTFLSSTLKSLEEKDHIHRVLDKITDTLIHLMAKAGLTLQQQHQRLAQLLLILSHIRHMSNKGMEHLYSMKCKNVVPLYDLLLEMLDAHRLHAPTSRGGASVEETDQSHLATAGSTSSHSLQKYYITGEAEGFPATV
In short: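 ER-alpha-UAS-bla GripTite HEK 293 cells in 2% charcoal/dextran-treated FBS medium; compounds titrated (1:2, duplicate), then stimulated with 0.5 nM 17-beta-estradiol for 18 h at 37C. CCF4 beta-lactamase fluorescence; Hill-fit IC50 and efficacy.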

[2] = molecular target: Peroxisome proliferator-activated receptor delta (Homo sapiens) (UniProt Q03181); assay: qHTS assay for small molecule agonists of peroxisome proliferator-activated receptor delta signaling (AID 588534; calls by dose curve;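 also: 0% = DMSO basal wells and 100% = positive control agonist at 10 µM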)
Peroxisome proliferator-activated receptor delta (Homo sapiens), sequence (Q03181 whole entry, looked up): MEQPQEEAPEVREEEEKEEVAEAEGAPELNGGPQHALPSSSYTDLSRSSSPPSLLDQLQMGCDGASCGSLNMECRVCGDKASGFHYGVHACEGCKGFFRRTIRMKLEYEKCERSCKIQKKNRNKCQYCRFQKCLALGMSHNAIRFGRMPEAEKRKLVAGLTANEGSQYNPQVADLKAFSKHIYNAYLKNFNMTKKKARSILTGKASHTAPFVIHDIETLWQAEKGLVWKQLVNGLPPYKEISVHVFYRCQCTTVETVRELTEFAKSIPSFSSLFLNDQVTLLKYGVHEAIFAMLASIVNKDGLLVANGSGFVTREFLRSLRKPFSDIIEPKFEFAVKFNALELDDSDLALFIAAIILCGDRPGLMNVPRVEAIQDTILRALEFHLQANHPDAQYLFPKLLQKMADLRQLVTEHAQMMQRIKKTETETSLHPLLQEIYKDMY
In short: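 Cells carrying a PPAR-delta beta-lactamase reporter were treated with compounds for 18 h at 37 °C in agonist mode. CCF4 fluorescence was read after 2 h; EC50 and efficacy from Hill fits.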

[3] = qHTS assay for small molecule antagonists of peroxisome proliferator-activated receptor delta signaling (AID 588535); settings: HEK293T PPARd-UAS-bla, beta-lactamase FRET ratio, 18 h; 460 nm channel;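 also: cells co-treated with a PPAR-delta agonist as stimulator during compound exposure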
In short: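 Reporter: UAS-bla under PPAR-delta response element, HEK293T host. Medium: 2% charcoal/dextran FBS. Dosing: titration, 18 hrs, 37 C. Detection: CCF4, 2 hrs RT, 405 ex/460 and 530 em.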

[4] = molecular target: Peroxisome proliferator-activated receptor gamma (Homo sapiens) (UniProt P37231); assay: qHTS assay for small molecule agonists of peroxisome proliferator-activated receptor gamma signaling (AID 588536; active = well fitted curve in the direction sought with a large enough effect in the signal ratio, with a control signal flat, not every such curve was filed as active; the % refers to the signal ratio;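 also: 0% = DMSO basal wells and 100% = rosiglitazone at 2 µM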)
Peroxisome proliferator-activated receptor gamma (Homo sapiens), sequence (P37231 whole entry, looked up): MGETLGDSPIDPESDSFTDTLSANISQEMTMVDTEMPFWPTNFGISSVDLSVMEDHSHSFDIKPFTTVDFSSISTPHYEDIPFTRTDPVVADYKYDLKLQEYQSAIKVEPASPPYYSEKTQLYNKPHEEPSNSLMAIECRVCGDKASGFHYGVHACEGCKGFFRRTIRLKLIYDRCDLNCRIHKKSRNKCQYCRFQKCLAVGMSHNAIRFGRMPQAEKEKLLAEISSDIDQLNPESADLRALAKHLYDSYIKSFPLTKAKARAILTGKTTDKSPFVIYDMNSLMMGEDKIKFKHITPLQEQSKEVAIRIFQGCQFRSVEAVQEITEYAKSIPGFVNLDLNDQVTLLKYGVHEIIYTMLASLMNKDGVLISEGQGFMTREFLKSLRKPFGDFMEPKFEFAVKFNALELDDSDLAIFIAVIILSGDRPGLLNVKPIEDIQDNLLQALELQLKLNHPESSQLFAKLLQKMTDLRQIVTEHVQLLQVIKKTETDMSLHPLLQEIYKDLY
In short: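 GeneBLAzer PPAR-gamma-UAS-bla HEK293 cells in 1% charcoal/dextran-treated FBS medium were treated 16 h at 37 C with compounds. Beta-lactamase activity was read by CCF4 ratio (460/530 nm). Response was normalized to 2 uM rosiglitazone (100%) and DMSO, then Hill-fitted for EC50 and efficacy.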

[5] = molecular target: Peroxisome proliferator-activated receptor gamma (Homo sapiens) (UniProt P37231); assay: qHTS assay for small molecule antagonists of peroxisome proliferator-activated receptor gamma signaling (AID 588537; active = well fitted inhibition curve with a large enough effect in the signal ratio, with a control signal flat, not every such curve was filed as active; the % refers to the signal ratio;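 also: reporter cells co-stimulated with 50 nM rosiglitazone agonist during compound treatment; % of control where 0% means no effect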)
In short: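 We seeded GeneBLAzer HEK293 reporter cells at 3000 per well, allowed 6-6.5 h attachment at 37 C, then co-treated with test compound titrations and 50 nM rosiglitazone overnight (16 h). Inhibition was quantified from 460/530 nm emission ratios.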

[6] = molecular target: Retinoic acid receptor RXR-alpha (Homo sapiens) (UniProt P19793); assay: qHTS assay for small molecule agonists of retinoid X receptor alpha signaling (AID 588544; calls by dose curve;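 also: 0% = DMSO basal wells and 100% = reference agonist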)
Retinoic acid receptor RXR-alpha (Homo sapiens), sequence (P19793 whole entry, looked up): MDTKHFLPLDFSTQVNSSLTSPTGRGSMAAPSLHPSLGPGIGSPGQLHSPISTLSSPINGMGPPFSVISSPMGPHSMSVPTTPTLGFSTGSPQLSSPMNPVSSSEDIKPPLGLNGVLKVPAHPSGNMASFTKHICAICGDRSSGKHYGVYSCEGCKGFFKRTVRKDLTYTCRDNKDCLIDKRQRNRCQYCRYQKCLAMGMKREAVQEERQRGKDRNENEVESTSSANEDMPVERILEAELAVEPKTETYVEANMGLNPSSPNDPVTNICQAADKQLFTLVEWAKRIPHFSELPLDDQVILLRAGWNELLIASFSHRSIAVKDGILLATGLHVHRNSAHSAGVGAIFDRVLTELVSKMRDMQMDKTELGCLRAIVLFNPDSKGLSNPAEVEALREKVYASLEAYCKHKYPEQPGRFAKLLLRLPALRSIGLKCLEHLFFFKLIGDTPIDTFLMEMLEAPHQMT

[7] = molecular target: Thyroid hormone receptor beta (Homo sapiens) (UniProt P10828); assay: qHTS assay for small molecule agonists of thyroid hormone receptor beta signaling (AID 588545; calls by dose curve)
Thyroid hormone receptor beta (Homo sapiens), sequence (P10828 whole entry, looked up): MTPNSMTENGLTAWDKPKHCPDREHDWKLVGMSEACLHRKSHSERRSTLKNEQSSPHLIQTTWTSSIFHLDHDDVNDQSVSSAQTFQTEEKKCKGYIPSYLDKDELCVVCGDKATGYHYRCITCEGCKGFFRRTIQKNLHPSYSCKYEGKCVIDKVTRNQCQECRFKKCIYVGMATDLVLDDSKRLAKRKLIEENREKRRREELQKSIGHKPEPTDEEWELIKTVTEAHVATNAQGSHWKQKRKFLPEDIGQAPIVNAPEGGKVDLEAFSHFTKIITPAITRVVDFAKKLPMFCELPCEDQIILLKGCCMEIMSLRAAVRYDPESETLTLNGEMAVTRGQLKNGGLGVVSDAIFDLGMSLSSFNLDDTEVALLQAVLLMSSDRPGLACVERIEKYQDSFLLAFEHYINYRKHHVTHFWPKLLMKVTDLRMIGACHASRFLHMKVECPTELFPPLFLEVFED
In short: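 Agonist-mode beta-lactamase reporter assay, HEK 293 cells, 2% charcoal/dextran FBS; cells plated 4 hrs, compound 18 hrs at 37 C, CCF4 2 hrs RT. Normalized to 10 nM T3 (100%) and DMSO (0%); Hill fit gives EC50, efficacy.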

[8] = qHTS assay for small molecule antagonists of retinoid X receptor alpha signaling (AID 588546; active = well fitted inhibition curve with a large enough effect in the signal ratio, with a control signal flat, not every such curve was filed as active; the % refers to the signal ratio;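 also: cells stimulated with 9-cis-retinoic acid as agonist; % is scaled to controls: 0 for no effect and ±100 for the full control effect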); settings: HEK293T RXRa-UAS-bla, beta-lactamase ratio, antagonist mode; measured here: W530 green channel, cytotoxicity proxy
In short: (§1)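 Beta-lactamase reporter inhibition, read as CCF4 fluorescence ratio (ex 405, em 460/530 nm) after 2 h at RT. HEK293T UAS-bla cells, 2500/well, were stimulated with 9-cis-RA at 500 or 100 nM final alongside test compound for 18 h at 37 C.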

[9] = molecular target: Retinoic acid receptor RXR-alpha (Homo sapiens) (UniProt P19793); assay: as above; settings: HEK293T RXRa-UAS-bla, beta-lactamase ratio, antagonist mode
In short: as §1

[10] = molecular target: Thyroid hormone receptor beta (Homo sapiens) (UniProt P10828); assay: qHTS assay for small molecule antagonists of thyroid hormone receptor beta signaling (AID 588547; active = well fitted inhibition curve with a large enough effect in the signal ratio, with a control signal flat, not every such curve was filed as active; the % refers to the signal ratio;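 also: cells stimulated with 0.4 nM T3 agonist during compound exposure; series mostly up to about 77 µM; % is scaled to controls: 0 for no effect and ±100 for the full control effect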); settings: TR-UAS-bla HEK293, beta-lactamase ratio, antagonist mode, 18 h
In short: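 TR-UAS-bla GripTite HEK293 cells in 2% charcoal/dextran FBS medium were preincubated 4 h at 37 C, given compound (0.59 nM to 92 uM) plus 0.4 nM T3 (final) for 18 h, then CCF4 for 2 h at RT; Hill fit gave IC50.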

[11] = qHTS assay for environmental chemicals that activate the Aryl hydrocarbon Receptor (AhR) signaling pathway (AID 651777); settings: 1A2-DRE human hepatoma cells, luciferase, 24 h; activation: stronger effect = higher value; also: % of control where 0% means no effect; nearly all actives have a fitted effect of over 15% in size
In short: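 Luminescence read-out: One-Glo added for 30 min at RT after 24 hr compound treatment (37 C, 5% CO2) of human hepatoma cells expressing a DRE/CYP1A2 promoter–luciferase reporter; increased signal indicates AhR activation.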

[12] = molecular target: Peroxisome proliferator-activated receptor alpha (Homo sapiens) (UniProt Q07869); assay: qHTS assay for small molecule agonists of the peroxisome proliferator-activated receptor alpha (PPARalpha) signaling pathway (AID 651778); settings: PathHunter PPARalpha complementation, chemiluminescence, 6 h; max response: stronger effect = higher value; also: % of control where 0% means no effect
Peroxisome proliferator-activated receptor alpha (Homo sapiens), sequence (Q07869 whole entry, looked up): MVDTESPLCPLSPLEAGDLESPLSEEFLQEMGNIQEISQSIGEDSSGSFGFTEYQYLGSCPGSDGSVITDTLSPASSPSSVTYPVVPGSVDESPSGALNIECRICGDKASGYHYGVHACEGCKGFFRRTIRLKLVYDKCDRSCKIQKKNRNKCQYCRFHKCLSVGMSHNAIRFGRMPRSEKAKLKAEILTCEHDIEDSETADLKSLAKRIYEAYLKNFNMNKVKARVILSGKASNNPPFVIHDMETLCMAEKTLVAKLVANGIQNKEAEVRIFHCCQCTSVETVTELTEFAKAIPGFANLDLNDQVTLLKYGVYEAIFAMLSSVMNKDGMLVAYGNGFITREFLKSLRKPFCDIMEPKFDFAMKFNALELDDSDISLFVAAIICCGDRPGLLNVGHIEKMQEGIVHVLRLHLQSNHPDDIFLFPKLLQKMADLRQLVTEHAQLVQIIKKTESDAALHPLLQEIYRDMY
In short: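 Cells plated at 2,000/well and held overnight at 37 C, 5% CO2, then compound added by pin tool for 6 hr; after PathHunter detection reagent and 60 min at room temperature, chemiluminescence from enzyme complementation was read.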

[13] = qHTS assay for small molecule agonists of the antioxidant response element (ARE) signaling pathway measured by Nrf2-dependant transcriptional activity (AID 720636; active = well fitted curve in the direction sought with a large enough effect in the repeat runs; an effect the other way counts as inactive or inconclusive;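 also: HepG2 cells with an ARE-driven luciferase reporter; % of control where 0% means no effect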)
In short: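 HepG2 ARE-luc reporter line, 1% dialyzed FBS; 6 hr attachment at 37 C, compound pinned in, 16 hr at 37 C/5% CO2; ONE-Glo, 30 min RT, luminescence read.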

[14] = qHTS assay for small molecule agonists of the antioxidant response element (ARE) signaling pathway measured by Nrf2-dependant transcriptional activity - cell viability counter screen (AID 720653; active = well fitted curve in the direction sought with a large enough effect in the repeat runs; an effect the other way counts as inactive or inconclusive; also: % is scaled to controls: 0 for no effect and ±100 for the full control effect); settings: ARE-bla HepG2 viability, CellTiter-Glo ATP luminescence, 16 h; max response: stronger effect = lower value
In short: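 ARE-bla HepG2 cells (2,000/well) rested 5 hrs at 37C/5% CO2, then exposed to compounds in DMSO for 16 hrs. Viability was read in the same wells as intracellular ATP by luminescence, 30 min at room temperature after reagent addition.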

[15] = qHTS assay for cell viability of HEK293 cells (AID 743288); settings: ATP luminescence (CellTiter-Glo), 18 h; max response: stronger effect = lower value; also: % is scaled to controls: 0 for no effect and ±100 for the full control effect; nearly all actives have a fitted effect of over 50% in size
In short: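 Parental HEK293 cells, 2,000 per well, preincubated at least 5 h at 37 C, then exposed to compounds in DMSO for 18 h at 37 C. Viability by CellTiter-Glo ATP luminescence after 30 min at room temperature.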

[16] = qHTS assay for cell viability of the p53RE-bla HCT-116 cell line (AID 743292); also: % is scaled to controls: 0 for no effect and ±100 for the full control effect; nearly all actives have a fitted effect of over 55% in size
In short: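 Luminescent ATP quantitation (CellTiter-Glo) served as the viability read-out; reagent was added after 16 h compound exposure at 37 C and read after 30 min at room temperature. Cells: p53RE-bla HCT-116, 4,000 per well.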

[17] = molecular target: Nuclear receptor subfamily 1 group I member 2 (Rattus norvegicus) (UniProt Q9R1A7); assay: qHTS assay for small molecule activators of the rat pregnane X receptor (rPXR) signaling pathway (AID 651751; call rule not given here; also: 0% is about no effect); settings: rPXR reporter cells, luciferase (One-Glo), 24 h
Nuclear receptor subfamily 1 group I member 2 (Rattus norvegicus), sequence (Q9R1A7 whole entry, looked up): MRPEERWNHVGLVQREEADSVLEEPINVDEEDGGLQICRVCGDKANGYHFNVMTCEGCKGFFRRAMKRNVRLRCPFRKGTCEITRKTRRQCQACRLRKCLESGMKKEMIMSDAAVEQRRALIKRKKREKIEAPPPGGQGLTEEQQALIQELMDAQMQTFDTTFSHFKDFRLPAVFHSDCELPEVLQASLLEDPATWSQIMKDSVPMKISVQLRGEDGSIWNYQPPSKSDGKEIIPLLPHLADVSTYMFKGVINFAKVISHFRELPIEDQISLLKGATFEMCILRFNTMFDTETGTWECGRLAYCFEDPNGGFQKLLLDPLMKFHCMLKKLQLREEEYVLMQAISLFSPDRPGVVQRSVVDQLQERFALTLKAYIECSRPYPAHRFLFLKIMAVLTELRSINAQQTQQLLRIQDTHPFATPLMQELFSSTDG

[18] = molecular target: Vitamin D3 receptor (Homo sapiens) (UniProt P11473); assay: qHTS assay for small molecule antagonists of vitamin D receptor signaling (AID 588541; calls by dose curve)
Vitamin D3 receptor (Homo sapiens), sequence (P11473 whole entry, looked up): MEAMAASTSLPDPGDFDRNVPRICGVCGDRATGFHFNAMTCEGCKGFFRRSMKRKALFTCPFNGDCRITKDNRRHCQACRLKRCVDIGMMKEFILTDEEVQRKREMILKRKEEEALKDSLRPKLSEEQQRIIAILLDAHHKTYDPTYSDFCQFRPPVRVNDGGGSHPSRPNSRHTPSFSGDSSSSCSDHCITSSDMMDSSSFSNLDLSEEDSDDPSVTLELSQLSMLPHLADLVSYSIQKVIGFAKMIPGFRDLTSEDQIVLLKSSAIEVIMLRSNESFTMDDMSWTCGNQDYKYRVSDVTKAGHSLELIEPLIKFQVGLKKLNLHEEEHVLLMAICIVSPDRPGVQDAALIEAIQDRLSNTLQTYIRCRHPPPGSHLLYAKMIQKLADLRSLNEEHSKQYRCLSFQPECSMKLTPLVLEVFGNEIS
In short: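 VDR-UAS-bla HEK293T cells (2000/well, 2% charcoal-stripped FBS) were treated with titrated compounds plus 1-alpha,25-dihydroxyvitamin D3 (50 nM or 3 nM final) for 16 h at 37 C. CCF4 beta-lactamase fluorescence was read; Hill fits gave IC50.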

[19] = qHTS assay for small molecule activators of the p53 signaling pathway (AID 651743; active = well fitted activation curve with a large enough effect in the signal ratio, not every such curve was filed as active; the % refers to the signal ratio; also: series mostly up to about 92 µM; % of control where 0% means no effect); settings: HCT-116 p53RE-bla, beta-lactamase FRET ratio, 16 h; activation: stronger effect = higher value
In short: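 Cell-based beta-lactamase reporter (p53 response elements, HCT-116 background). After a 5-hour preincubation, cells received compound for 16 hours at 37 C; substrate development ran 2 hours at room temperature.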

[20] = molecular target: Estrogen receptor (Homo sapiens) (UniProt P03372); assay: qHTS assay for small molecule agonists of estrogen receptor alpha signaling (AID 588514; calls by dose curve;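 also: 0% = vehicle only and 100% = reference agonist; nearly all actives have a fitted effect of over 70% in size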)
In short: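 ER-alpha-UAS-bla GripTite HEK293 cells, 5000/well in 2% charcoal/dextran-stripped FBS medium, treated with compound titrations 18 h at 37 C. CCF4 beta-lactamase read by fluorescence after 2 h RT; normalised to 20 nM 17-beta-estradiol (100%) and DMSO (0%), Hill fit for EC50 and efficacy.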

| Structure (SMILES) | Potency [1] | outcome [2] | max response [3] | Potency [4] | Potency [5] | Potency [6] | Potency [7] | max response [8] | max response [9] | activity change % (negative = inhibition) [10] | activation [11] | max response [12] | Potency [13] | max response [14] | max response [15] | Potency [16] | max response [17] | Potency [18] | activation [19] | Potency [20] |
| --- | --- | --- | --- | --- | --- | --- | --- | --- | --- | --- | --- | --- | --- | --- | --- | --- | --- | --- | --- | --- |
| COC(=O)c1ccccc1S(=O)(=O)NC(=O)N(C)c1nc(C)nc(OC)n1 | inactive | inactive | -42.2% | inactive | inactive | inactive | inactive | -8.58% | -3.24% (inactive) | 9.61% (inactive) | 0.249% (inactive) | -1.41% (inactive) | inactive | -4.72% (inactive) | -7.64% (inactive) | inactive | 0.907% (inactive) |  |  |  |
| Nc1cnn(-c2ccccc2)c(=O)c1Cl | inactive | inactive | 13.7% |  | inactive | inactive | inactive | -1.68% | -7.65% (inactive) | -13.7% (inactive) | 6.85% (inactive) | -1.54% (inactive) | inactive | 11.3% (inactive) | -10.4% (inactive) | inactive | 4.89% (inactive) | inactive | -0.0509% (inactive) |  |
| O=C(O)C(F)(F)C(F)(F)C(F)(F)C(F)(F)C(F)(F)F | inactive | inactive | -15.9% | inactive | inactive | inactive | inactive | 3.1% | -23% (inactive) | 8.21% (inactive) | 0.455% (inactive) | 4.72% (inactive) |  | 3.24% (inactive) | -9.96% (inactive) | inactive | 2.05% (inactive) | inactive | -4.82% (inactive) |  |
| Nc1nc(N)nc(Cl)n1 | inactive |  |  |  | inactive | inactive | inactive | -6.94% and -9.26% and -7.48% | -8.75% (inactive) and -3.8% (inactive) and 6.06% (inactive) | -10% (inactive) and 5.94% (inactive) and 4.29% (inactive) | 0.466% (inactive) and 6.68% (inactive) and -2.27% (inactive) | 0.345% (inactive) and 0.412% (inactive) and -1.56% (inactive) | inactive | -27.2% (inactive) and -2.73% (inactive) and -17.4% (inactive) | -6.86% (inactive) and -11.8% (inactive) and -2.3% (inactive) | inactive | 0.0938% (inactive) and 1.1% (inactive) and -0.658% (inactive) |  |  |  |
| CCOP(=S)(NC(C)C)Oc1ccccc1C(=O)OC(C)C (configuration not stated) | inactive | inactive | -3.59% | inactive | inactive |  | inactive | -9.07% | -31.4% (inactive) | 1.38% (inactive) | 4.48% (inactive) | -0.429% (inactive) | inactive | -14.9% (inactive) | -18.9% (inactive) | inactive |  | inactive | 2.9% (inactive) |  |
| CCOP(=O)(NC(C)C)Oc1ccc(S(C)(=O)=O)c(C)c1 (configuration not stated) |  | inactive |  | inactive | inactive |  | inactive | -11.4% | 6.87% (inactive) | 9.01% (inactive) |  | -2.16% (inactive) | inactive | -4.32% (inactive) | -9.88% (inactive) | inactive | 4.77% (inactive) | inactive |  | inactive |
| CCOP(=O)(OCC)Oc1ccc2c(C)c(Cl)c(=O)oc2c1 |  | inactive | 36% |  |  | inactive |  | -10.4% | -0.0168% (inactive) | -0.271% (inactive) | 0.485% (inactive) | -3.26% (inactive) | inactive | -2.45% (inactive) | -8.63% (inactive) | inactive | 12.3% (inactive) | inactive | 2.64% (inactive) | inactive |
| CC(C)(c1ccccc1)c1cc(-n2nc3ccccc3n2)c(O)c(C(C)(C)c2ccccc2)c1 | inactive | inactive | 10.7% | inactive | inactive | inactive | inactive | -10.8% | 0.796% (inactive) |  | -0.0851% (inactive) | -0.734% (inactive) | inactive |  | -7.76% (inactive) | inactive | 2.09% (inactive) | inactive | -0.652% (inactive) |  |
| COc1cc(Cl)c(OC)cc1Cl | inactive |  |  | inactive | inactive | inactive | inactive |  |  | 4.96% (inactive) | -2.48% (inactive) | -0.244% (inactive) | inactive |  | -14.2% (inactive) |  | 1.36% (inactive) | inactive | -1% (inactive) |  |
| O=S(=O)(c1ccc(O)cc1)c1ccc(O)cc1 | inactive |  | 45.2% | inactive | inactive | inactive | inactive | -5.39% | 15.4% (inactive) | 5% (inactive) | -1.25% (inactive) | -4.37% (inactive) | inactive | -5.42% (inactive) | -8.18% (inactive) | inactive | -2.78% (inactive) | inactive | -2.48% (inactive) |  |
| CCOP(OCC)OCC | inactive |  |  |  | inactive | inactive | inactive | -5.06% | -9.86% (inactive) | 9.21% (inactive) | 1.72% (inactive) | -2.48% (inactive) | inactive |  | 0.538% (inactive) | inactive | 0.674% (inactive) |  | 0.684% (inactive) |  |
